Outcome and AC50 data for 40 compounds are collected here from PubChem BioAssay (EPA / NIEHS).

Values joined by “and” are separate entries in the source; they are usually repeats but may differ in a detail not shown here. Identical values can stand only once. Active and inactive are the calls of the source. The calls were made as follows: active = hit-call score of the fitted dose curve at least 0.9, where 1 is the maximum; inactive = score below 0.9.

Read-out in this experiment: Interleukin-8 (IL8), CXCL8 (gene 3576)
Nature of the experiment: BSK_LPS_IL8: BioMAP Diversity Plus: LPS Assay for Interleukin-8 (IL8) Biomarker Activity (AID 2283078). The note with it: primary human HUVEC with PBMC; actives raise or lower the signal. The procedure: BSK_LPS is a cell-based, multiplexed-readout assay that uses umbilical vein endothelium and peripheral blood mononuclear cells, a human vascular primary cell co-culture, with measurements taken at 24 hours after chemical dosing in a 96-well plate.BSK_LPS_IL8 is an assay component measured in the BSK_LPS assay. It measures IL-8 antibody related to regulation of gene expression using ELISA technology.Data from the assay component BSK_LPS_IL8 was analyzed into 1 assay endpoint. This assay endpoint, BSK_LPS_IL8, was analyzed with bidirectional fitting relative to DMSO as the negative control and baseline of activity. Using a type of binding reporter, gain or loss-of-signal activity can be used to understand changes in the signaling as they relate to the gene CXCL8. Furthermore, this assay endpoint can be referred to as a primary readout, because this assay has produced multiple assay endpoints where this one serves a signaling function. To generalize the intended target to other relatable targets, this assay endpoint is annotated to the cytokine intended target family, where the subfamily is interleukins.
The levels of cell surface (or secreted, indicated by the prefix "s") biomarker endpoints were measured by ELISA. Overt cytotoxicity to cells in confluent adherent cultures (all systems other than the BT system) was assessed by measuring total protein levels using sulforhodamine B (SRB) staining in parallel cultures at the time of biomarker measurements, indicated as SRB endpoints. For proliferation assays for adherent cell types, individual cell types are cultured at sub-confluence and relative cell numbers quantified by SRB staining at time points optimized for each system (48 h: 3C and CASM3C systems; 72 h: BT and HDF3CGF systems; 96 h: SAg system). SRB was performed by staining cells with 0.1% SRB after fixation with 10% TCA and reading wells at 560 nm.Viability and proliferation of PBMC (T cells) was quantified by Alamar Blue reduction for the SAg and BT systems. For PBMC viability (referred to as PBMC Cytotoxicity within the assay endpoint names), cells were plated (75,000/well in a 96-well plate) and then chemical samples added for 1 h before addition of activators, SEB and TSST-1 (20 ng/mL final concentration each). Cells were incubated for 90 h. Then, Alamar Blue (20 uL/well) (Invitrogen, Cat DAL1100) was added for 6 h, and the plates were read with a fluorescence microplate reader at 546/580 nm (excitation/emission). For PBMC proliferation, cells were plated and activated as above but incubated for only 16 h prior to addition of Alamar Blue. Plates were read after 6 h.
In the case of `CCCCOC(=O)[C@@H](C)Oc1ccc(Oc2ccc(C(F)(F)F)cn2)cc1`, the result was inactive.
On to `CCCCOC(=O)C(C)Oc1ccc(Oc2ccc(C(F)(F)F)cn2)cc1` (stereo not given), for which the outcome was inactive.
Usually AC50 stands for the concentration at which the activity in the assay is half-maximal. Consider `CC1(C)C(C=C(Cl)Cl)C1C(=O)OCc1cccc(Oc2ccccc2)c1` (stereo not given), for which the AC50 was 10 µM (active).
For `COC(=O)CSc1cc(N=c2sc(=O)n3n2CCCC3)c(F)cc1Cl`, the result was inactive.
Take `CCC(C)OC(=O)N1CCCCC1CCO` (stereo not given): the outcome was inactive.
Consider `COC(=O)c1ccc(I)cc1S(=O)(=O)NC(=O)Nc1nc(C)nc(OC)n1`, for which the result was inactive.
Still for that read-out and setting: under `CCSC(=O)N(CC(C)C)CC(C)C` stands “inactive”; under `CC(C)(c1ccc(O)cc1)c1ccc(O)cc1`, “inactive”.
On the same count and under the same terms, under `O=C(c1ccc(O)cc1O)c1ccc(O)cc1O` stands “inactive”; under `CCCCC(CC)CN1C(=O)C2C3C=CC(C3)C2C1=O` (stereo not given), “inactive”; under `CCCN(CCC)C(=O)SCC`, “inactive”.
Take `COc1c(Cl)ccc(Cl)c1C(=O)O`: the result was inactive.
On the same count and under the same terms, with `COc1nc(C)nc(NC(=O)NS(=O)(=O)c2ccccc2OCCCl)n1` the entry was “inactive”.
Regarding `CCN(Cc1c(F)cccc1Cl)c1c([N+](=O)[O-])cc(C(F)(F)F)cc1[N+](=O)[O-]`, the AC50 was 13.6 µM (active).
For the compound `CCCOC(=O)c1ccc(C(=O)OCCC)nc1`, the result was inactive.
With `N#CSCSc1nc2ccccc2s1`, the AC50 is 5.09 µM (active) and 9.38 µM (active).
As for `CC(C)(C)[C@@H](O)[C@@H](Cc1ccc(Cl)cc1)n1cncn1`, the result was inactive.
On the same count and under the same terms, under `C[C@]12C[C@H](O)[C@H]3[C@@H](CCC4=CC(=O)CC[C@@]43C)[C@@H]1CC[C@@H]2C(=O)CO` stands “inactive”.
As for `CCCCOCCOCCOCc1cc2c(cc1CCC)OCO2`, the AC50 was 13.3 µM (active).
As to `O=C(O)c1ccccc1`, the result was inactive.
In the case of `CCCCCOC(=O)COc1cc(N2C(=O)C3=C(CCCC3)C2=O)c(F)cc1Cl`, the concentration at half-maximal activity (AC50) is 20 µM (active).
For `c1ccc(Nc2ccccc2)cc1`, the result was inactive.
For `S=C(S)NCCNC(=S)S.[Mn+2].[S-]C([S-])=NCCN=C([S-])[S-].[Zn+2]`, the result was inactive.
On the same count and under the same terms, with `C=CCOC(Cn1ccnc1)c1ccc(Cl)cc1Cl` (stereo not given) the entry was “inactive”; with `CCOC(=O)[C@H](C)Oc1ccc(Oc2nc3ccc(Cl)cc3o2)cc1`, “inactive”.
On to `Cc1nn(C)c(Oc2ccccc2)c1C=NOCc1ccc(C(=O)OC(C)(C)C)cc1`, for which the AC50 was 8.08 µM (active).
Consider `CCCOC(=O)NCCCN(C)C`, for which the result was inactive.
`COC(=O)c1ccc(CNS(C)(=O)=O)cc1S(=O)(=O)NC(=O)Nc1nc(OC)cc(OC)n1`: the result was inactive.
The same measure, in the same setting: with `CCOC(=O)c1ccc(O)cc1` the entry was “inactive”.
`C#C[C@]1(O)CC[C@H]2[C@@H]3CCC4=CC(=O)CC[C@@H]4[C@H]3CC[C@@]21CC`: the result was inactive.
On the same count and under the same terms, with `COC(=O)c1cccc(C)c1S(=O)(=O)NC(=O)Nc1nc(OCC(F)(F)F)nc(N(C)C)n1` the entry was “inactive”; with `CCOC(=O)C(C)Oc1ccc(Oc2cnc3cc(Cl)ccc3n2)cc1` (stereo not given), “inactive”.
The same measure, in the same setting: under `COC(=O)c1ccccc1S(=O)(=O)NC(=O)Nc1nc(OC(F)F)cc(OC(F)F)n1` stands “inactive”; under `CCN(CC)C(=O)c1cccc(C)c1`, “inactive”.
On the same count and under the same terms, with `CCNc1nc(N)nc(Cl)n1` the entry was “inactive”; with `O=C(c1ccccc1)C1CCCCC1`, “inactive”.
For `CC(=O)S[C@@H]1CC2=CC(=O)CC[C@]2(C)[C@H]2CC[C@@]3(C)[C@@H](CC[C@@]34CCC(=O)O4)[C@H]12`, the AC50 was 15.9 µM (active).
As to `CN(C)C(=O)Nc1ccc(Cl)c(Cl)c1`, the result was inactive.
Still for that read-out and setting: under `CCCN(CCC)c1c([N+](=O)[O-])cc(C(F)(F)F)c(N)c1[N+](=O)[O-]` stands “inactive”; under `COC(=O)c1ccccc1C(=O)O`, “inactive”.
